A short description of assay [1]: NS1 protein of Zika virus - qHTS assay to identify small molecule inhibitors in human HEK 293 cells (AID 1347053). Also: series mostly up to about 46 µM; nearly all actives have a fitted effect of over 55% in size. Summed up:
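HEK 293; 20 h pre-culture, 37 C/5% CO2; cpd 1 h pre-infection; ZIKV MR766, MOI = 0.5, 24 h, 37 C; TR-FRET NS1 readout (two anti-NS1 Abs); norm. to no-virus vs infected.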
In general terms: qHTS replaces the single test concentration by a dilution series.

In assay [2] the target is T1, Tyrosine-protein phosphatase non-receptor type substrate 1 (Homo sapiens) + Leukocyte surface antigen CD47 (Homo sapiens) (UniProt P78324+Q08722). As to the kind of experiment: CD47-SIRPalpha protein protein interaction - HTRF assay qHTS validation (AID 1347058; active = well fitted curve in the direction sought with a large enough effect in the signal ratio, not every such curve was filed as active; the % refers to the signal ratio;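 also: recombinant soluble extracellular CD47 with His tag and biotinylated SIRPalpha domains; series mostly up to about 38 µM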). Summed up: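 TR-FRET read (Ch1/Ch2 ratio) of soluble extracellular CD47 and Avi-biotinylated SIRPalpha domains in PBS pH 7.4 with 0.05% IGEPAL; 7-point compound titration. Sequential 30 min room-temperature steps; non-biotinylated SIRPalpha as control inhibitor.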
T1 sequence (P78324 whole entry, looked up, the tested form may be a part): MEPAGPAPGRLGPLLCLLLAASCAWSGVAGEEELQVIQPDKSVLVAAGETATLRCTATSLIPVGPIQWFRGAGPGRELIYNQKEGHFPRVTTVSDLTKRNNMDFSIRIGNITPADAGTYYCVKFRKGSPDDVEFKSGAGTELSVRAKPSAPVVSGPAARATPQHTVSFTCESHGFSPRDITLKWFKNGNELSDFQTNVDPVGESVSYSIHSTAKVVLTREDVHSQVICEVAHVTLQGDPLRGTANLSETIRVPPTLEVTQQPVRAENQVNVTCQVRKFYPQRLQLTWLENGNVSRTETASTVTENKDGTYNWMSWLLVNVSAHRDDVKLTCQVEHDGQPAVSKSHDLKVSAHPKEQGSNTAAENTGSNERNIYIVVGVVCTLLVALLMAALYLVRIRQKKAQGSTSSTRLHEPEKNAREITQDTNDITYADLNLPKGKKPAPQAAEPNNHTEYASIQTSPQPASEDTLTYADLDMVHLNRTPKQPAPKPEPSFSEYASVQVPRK
T1 sequence (Q08722 whole entry, looked up, the tested form may be a part): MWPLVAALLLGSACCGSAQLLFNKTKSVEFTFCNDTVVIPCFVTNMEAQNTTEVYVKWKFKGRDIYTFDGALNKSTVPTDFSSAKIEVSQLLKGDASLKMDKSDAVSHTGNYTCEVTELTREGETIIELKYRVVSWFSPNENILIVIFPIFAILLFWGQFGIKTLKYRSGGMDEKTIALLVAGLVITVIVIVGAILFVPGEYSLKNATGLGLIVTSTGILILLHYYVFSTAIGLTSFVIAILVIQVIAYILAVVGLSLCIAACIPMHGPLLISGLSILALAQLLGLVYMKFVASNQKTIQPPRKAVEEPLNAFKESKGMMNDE
Background: In TR-FRET formats the signal depends on donor and acceptor labels being close together.

Assay [3] has as its target T1, Tyrosine-protein phosphatase non-receptor type substrate 1 (Homo sapiens) + Leukocyte surface antigen CD47 (Homo sapiens). As to the kind of experiment: CD47-SIRPalpha protein protein interaction - Alpha assay qHTS validation (AID 1347059).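 Also: bead proximity luminescence from CD47 binding SIRPalpha after compound preincubation with SIRPalpha.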 Summed up:
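Binding is measured by AlphaScreen proximity: Ni-NTA acceptor beads capture His-CD47, streptavidin donor beads capture biotin-SIRPalpha. Each of three additions (SIRPalpha with compound, CD47, beads) incubates 30 min at room temperature protected from light.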

For assay [4], the target named is Parathyroid hormone/parathyroid hormone-related peptide receptor (Homo sapiens) (UniProt Q03431). As to the kind of experiment: qHTS for PTHR1 Agonists: Optimization Screen against the NCGC LOPAC library (AID 1347079).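 Also: GloSensor cAMP luminescence in HEK-293 GP2 cells expressing human PTHR1 with IBMX.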 Summed up: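 Agonist readout: GloSensor cAMP luminescence, read after 15 min at room temperature. HEK-293-derived GP2 line carries PTHR1; compounds tested as a titration for 1 hr at 37C in presence of IBMX. M-PTH (1-15) served as control.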
Parathyroid hormone/parathyroid hormone-related peptide receptor (Homo sapiens), sequence (Q03431 whole entry, looked up): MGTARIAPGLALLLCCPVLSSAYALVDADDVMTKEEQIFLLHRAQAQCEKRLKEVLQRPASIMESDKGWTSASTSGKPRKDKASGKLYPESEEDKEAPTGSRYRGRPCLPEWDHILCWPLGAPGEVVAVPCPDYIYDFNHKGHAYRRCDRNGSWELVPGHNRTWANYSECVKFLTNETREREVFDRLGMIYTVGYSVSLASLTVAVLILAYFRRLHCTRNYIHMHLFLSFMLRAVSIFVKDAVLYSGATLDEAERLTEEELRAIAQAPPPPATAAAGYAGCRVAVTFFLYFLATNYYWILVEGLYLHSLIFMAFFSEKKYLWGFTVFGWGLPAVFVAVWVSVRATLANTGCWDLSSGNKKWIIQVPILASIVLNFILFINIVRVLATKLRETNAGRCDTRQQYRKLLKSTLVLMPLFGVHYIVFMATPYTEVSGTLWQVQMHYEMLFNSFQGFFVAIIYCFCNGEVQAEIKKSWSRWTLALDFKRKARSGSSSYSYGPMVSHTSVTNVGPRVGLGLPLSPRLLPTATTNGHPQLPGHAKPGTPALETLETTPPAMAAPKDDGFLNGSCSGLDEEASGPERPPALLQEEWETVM

Assay [5] is described as follows: qHTS of pediatric cancer cell lines to identify multiple opportunities for drug repurposing: Primary screen for TC32 cells (AID 1347089). Also: nearly all actives have a fitted effect of over 60% in size. Summed up:
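Luminescent CellTiter-Glo read-out of metabolically active TC32 cells after 48 h compound exposure. Primary: MIPE 11-point, 0.78 nM–46 µM; NPC 8-point, 0.59 nM–46 µM. Confirmatory: 11-point dilutions.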

The nature of assay [6]: qHTS of pediatric cancer cell lines to identify multiple opportunities for drug repurposing: Primary screen for DAOY cells (AID 1347090). Also: series mostly up to about 46 µM; nearly all actives have a fitted effect of over 55% in size. Summed up:
(§1)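 Cell viability, CellTiter-Glo luminescence; 500-1,000 cells/well, 8- or 11-point titration, 48 h compound exposure at 37 degrees C, 5% CO2. Controls: DMSO neutral, bortezomib 2.3 µM final as positive.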

The nature of assay [7]: qHTS of pediatric cancer cell lines to identify multiple opportunities for drug repurposing: Primary screen for SJ-GBM2 cells (AID 1347091). Also: potency is read from the fitted curve at half-maximal effect. Summed up:
as §1

A short description of assay [8]: qHTS of pediatric cancer cell lines to identify multiple opportunities for drug repurposing: Primary screen for A673 cells (AID 1347092). Also: nearly all actives have a fitted effect of over 45% in size. Summed up: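 A673 cells (500-1,000 cells/well in growth media) were pre-incubated 5 h at 37 degrees C, then exposed to compounds for 48 h. Viability was read as CellTiter-Glo luminescence; concentration-response curves came directly from the primary screen.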

Assay [9] can be described thus: qHTS of pediatric cancer cell lines to identify multiple opportunities for drug repurposing: Primary screen for BT-37 cells (AID 1347094). Also: series mostly up to about 57 µM. The gist of the method:
(§2)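 500-1,000 cells/well; 5 h pre-incubation 37 °C/5% CO2; compound pinned; 48 h; CellTiter-Glo, 15 min RT; luminescence. MIPE 11-pt from 0.78 nM, NPC 8-pt from 0.59 nM final. Bortezomib 2.3 µM final as positive control.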

Assay [10] is described as follows: qHTS of pediatric cancer cell lines to identify multiple opportunities for drug repurposing: Primary screen for NB-EBc1 cells (AID 1347095). The gist of the method: as §2
Assay [11] is described as follows: qHTS of pediatric cancer cell lines to identify multiple opportunities for drug repurposing: Primary screen for U-2 OS cells (AID 1347096). Also: nearly all actives have a fitted effect of over 50% in size. The gist of the method:
(§3)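 Cells (500-1,000/well) rested 5 h, then received compounds for 48 h; metabolically active cells were measured by CellTiter-Glo luminescence. Final concentrations spanned up to 46 µM (MIPE, 11-point) or 0.59 nM-46 µM (NPC, 8-point) in primary screens, 11-point in follow-ups.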

Assay [12] is described as follows: qHTS of pediatric cancer cell lines to identify multiple opportunities for drug repurposing: Primary screen for SK-N-SH cells (AID 1347098). Also: nearly all actives have a fitted effect of over 65% in size. The gist of the method: as §3
A short description of assay [13]: qHTS of pediatric cancer cell lines to identify multiple opportunities for drug repurposing: Primary screen for NB1643 cells (AID 1347099). Also: nearly all actives have a fitted effect of over 50% in size. The gist of the method:
as §2

Assay [14] is described as follows: qHTS of pediatric cancer cell lines to identify multiple opportunities for drug repurposing: Primary screen for LAN-5 cells (AID 1347100). Summed up:
as §3

A short description of assay [15]: qHTS of pediatric cancer cell lines to identify multiple opportunities for drug repurposing: Primary screen for Rh18 cells (AID 1347102). Also: nearly all actives have a fitted effect of over 65% in size. Summed up:
as §3

Assay [16] is described as follows: qHTS of pediatric cancer cell lines to identify multiple opportunities for drug repurposing: Primary screen for OHS-50 cells (AID 1347103). Also: nearly all actives have a fitted effect of over 40% in size. Also: potency is read from the fitted curve at half-maximal effect. Summed up:
as §3

Assay [17] in a line: qHTS of pediatric cancer cell lines to identify multiple opportunities for drug repurposing: Primary screen for SK-N-MC cells (AID 1347093). Also: series mostly up to about 46 µM. Summed up:
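Metabolically active cells were quantified by ATP-dependent luminescence (CellTiter-Glo, 15 min at room temperature) following 48 h treatment. Cells had been plated at 500-1,000 per well and settled for 5 h beforehand.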

Assay [18] is described as follows: qHTS of pediatric cancer cell lines to identify multiple opportunities for drug repurposing: Primary screen for Saos-2 cells (AID 1347097). Also: nearly all actives have a fitted effect of over 40% in size. The gist of the method: as §2
In assay [19] the target is T1, Tyrosine-protein phosphatase non-receptor type substrate 1 (Homo sapiens) + Leukocyte surface antigen CD47 (Homo sapiens). As to the kind of experiment: CD47-SIRPalpha protein protein interaction - LANCE assay qHTS validation (AID 1347057; active = well fitted curve in the direction sought with a large enough effect in the signal ratio, with a control signal flat, not every such curve was filed as active; the % refers to the signal ratio; also: series mostly up to about 38 µM). The gist of the method:
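First, His-tagged CD47 and Eu-labelled anti-His antibody met the compound for 30 min; next, site-specifically biotinylated SIRPalpha was added for 30 min; finally streptavidin-APC was added before reading the TR-FRET ratio.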

Assay [20] is described as follows: qHTS of pediatric cancer cell lines to identify multiple opportunities for drug repurposing: Primary screen for BT-12 cells (AID 1347101). Also: nearly all actives have a fitted effect of over 25% in size. Summed up:
as §3

The values below come from PubChem BioAssay (NCATS).

Molecules are shown by their SMILES. Inconclusive results are not listed. Active and inactive are the calls of the source. Unless noted, calls follow the shape of the dose curve; as a rule, active = well fitted curve in the direction sought with a large enough effect; inconclusive = small, poorly fitted or top-dose-only effect, or another doubt; inactive = no such curve, though single readings can be large; an effect the other way counts as inactive or inconclusive.

Regarding `CCCC(CCC)C(=O)O`, the Potency result in [1], in [5], in assay [6], in assay [7], in assay [8] and in assay [9] was “inactive” in each case. The Potency entry in assay [10], in assay [11], in [12], in [13], in assay [14] and in assay [15] was “inactive” throughout. For the same compound, the Potency entry in assay [16] was “inactive”. Further, the outcome in assay [2], in [3] and in [4] was inactive.
On to `Cc1[nH]c(=O)c(C#N)cc1-c1ccc2nccn2c1`, for which the Potency result in assay [1], in assay [5], in assay [6], in [7], in assay [8] and in assay [17] was “inactive” in each case. Besides, the Potency result in assay [9], in assay [10], in [11], in assay [18], in assay [12] and in assay [13] was “inactive” throughout. The Potency result in assay [14], in assay [15] and in assay [16] was “inactive” each time. In addition, the outcome in [2], in [3] and in assay [4] was inactive.
Take `Clc1cccc(Cl)c1NC1=NCCN1`: the Potency entry in assay [1], in assay [5], in [6], in assay [7], in assay [8] and in assay [17] was “inactive” in each case. Also, the Potency entry in assay [10], in assay [11], in assay [12], in [13], in [14] and in [15] was “inactive” throughout. The Potency entry in [16] was “inactive”. Also, the result in assay [19], in assay [2], in assay [3] and in assay [4] was inactive.
`NCCCC(N)(C(=O)O)C(F)F` (stereo unspecified): the Potency entry in [1], in [5], in assay [6], in assay [7], in assay [9] and in [10] was “inactive” each time. Moreover, the Potency result in [11], in assay [18], in assay [14], in assay [20], in assay [15] and in [16] was “inactive” each time. Moreover, the outcome in assay [19], in assay [2], in [3] and in [4] was inactive.
`O=C1CCC(N2C(=O)c3ccccc3C2=O)C(=O)N1` (stereo unspecified): the Potency result in [1], in [5], in assay [6], in assay [7], in assay [8] and in assay [17] was “inactive” in each case. Also, the Potency result in assay [9], in assay [10], in assay [11], in assay [18], in [12] and in assay [13] was “inactive” throughout. The Potency result in [14], in assay [15] and in [16] was “inactive” throughout. Further, the result in assay [2], in assay [3] and in assay [4] was inactive.
For `O=c1[nH]cnc2[nH]ncc12`, the Potency entry in assay [1], in assay [5], in [6], in assay [7], in assay [8] and in assay [9] was “inactive” each time. Further, the Potency entry in assay [10], in assay [11], in assay [18], in [12], in [13] and in [14] was “inactive” in each case. The Potency entry in assay [15] was “inactive”. Also, the result in assay [2], in assay [3] and in [4] was inactive. In assay [16], the Potency is 21.7 µM (active).
For the compound `Nc1nc2ccc(OC(F)(F)F)cc2s1`, the Potency result in [1], in assay [5], in assay [6], in [10], in assay [11] and in [12] was “inactive” each time. Further, the Potency entry in [13] and in [15] was “inactive” throughout. Also, the outcome in assay [19], in [2], in [3] and in assay [4] was inactive. In assay [7], the Potency is 21.1 µM (active).
For `CC(=O)Oc1ccccc1C(=O)O`, the Potency entry in assay [1], in assay [5], in assay [7], in [8], in assay [17] and in assay [10] was “inactive” throughout. Besides, the Potency result in assay [11], in assay [18], in assay [13], in [14], in assay [15] and in assay [16] was “inactive” throughout. Besides, the outcome in [2], in assay [3] and in [4] was inactive.
Take `Nc1nc2c(ncn2COCCO)c(=O)[nH]1`: the Potency result in [1], in assay [5], in assay [6], in [7], in assay [8] and in assay [10] was “inactive” each time. Further, the Potency result in [11], in [18], in assay [13], in assay [14], in assay [15] and in assay [16] was “inactive” in each case. Also, the outcome in [2], in assay [3] and in [4] was inactive.
As to `NC(=O)c1cnccn1`, the Potency result in assay [1], in assay [5], in assay [6], in [7], in assay [8] and in assay [17] was “inactive” throughout. Besides, the Potency entry in assay [10], in [11], in assay [13], in assay [14], in assay [20] and in [15] was “inactive” throughout. The Potency entry in assay [16] is “inactive”. The result in assay [2], in [3] and in [4] was inactive.
In the case of `CC(C)NCC(O)COc1ccc(COCCOC(C)C)cc1` (stereo unspecified), the Potency entry in assay [1], in assay [5], in [6], in assay [7], in assay [8] and in assay [17] was “inactive” each time. Further, the Potency entry in [9], in assay [10], in assay [11], in [18], in [12] and in assay [13] was “inactive” in each case. In addition, the Potency entry in [14], in [20], in assay [15] and in assay [16] was “inactive” in each case. Moreover, the outcome in assay [2], in [3] and in assay [4] was inactive.
As to `CCCCNc1cc(C(=O)O)cc(S(N)(=O)=O)c1Oc1ccccc1`, the Potency entry in [1], in [5], in [6], in [7], in assay [8] and in [17] was “inactive” throughout. The Potency result in [9], in assay [10], in [11], in assay [13], in assay [14] and in [15] was “inactive” in each case. The Potency result in assay [16] is “inactive”. Besides, the outcome in assay [19] and in assay [4] was inactive.
As for `CC(C[N+](C)(C)C)OC(N)=O` (stereo unspecified), the Potency entry in [1], in assay [5], in [6], in assay [7], in [8] and in assay [17] was “inactive” throughout. Also, the Potency entry in assay [9], in assay [10], in assay [11], in [12], in assay [13] and in assay [14] was “inactive” throughout. Besides, the Potency result in [20], in assay [15] and in assay [16] was “inactive” throughout. In addition, the outcome in [2], in assay [3] and in assay [4] was inactive.
On to `OC(CCN1CCCCC1)(c1ccccc1)C1CC2C=CC1C2` (stereo unspecified), for which the Potency entry in assay [1], in [5], in [6], in assay [7], in assay [8] and in [17] was “inactive” in each case. The Potency result in [10], in assay [11], in [18], in [12], in assay [13] and in assay [14] was “inactive” in each case. The Potency entry in [15] and in assay [16] was “inactive” throughout. The result in assay [19], in [2], in [3] and in assay [4] was inactive.
